Rows were chosen to be rich in hits. Some 19% of all compounds tested hit in one or more screens of this group.
DT40 TDP1 no CPT: qHTS for Inhibitors of human tyrosyl-DNA phosphodiesterase 1 (TDP1): qHTS in cells in absence of CPT. Potency, µM (titrated, usually from 46.2 µM), inactives show top-dose activity change, negative = growth inhibition, usual class: inhibitors. DT40 Tdp1-/- hTDP1 cells, no CPT, ATP luminescence, 48 h. actives 15% (n = 420,000); also: potency is read from the fitted curve at half-maximal effect; nearly all actives have a fitted effect of over 55% in size
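Camptothecin absent (DMSO only). Human TDP1-complemented DT40 knockout cells, 400 cells/well, 37 °C for minimum 48 hr; ATP measured via CellTiter-Glo, 30 min dark incubation, luminescence.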
HT1080-NT tox: qHTS for induction of synthetic lethality in tumor cells producing 2HG: qHTS for the HT-1080-NT fibrosarcoma cell line; HT-1080-NT fibrosarcoma viability, CellTiter-Glo ATP luminescence, 48 h; Potency, µM (highest dose often 46.1 µM), without a hit: at the top dose activity, negative = less viability, hits mostly cytotoxic; actives 1.6% (n = 360,000);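 also: NT is the 2HG producing partner of a matched IDH1 knockdown line; potency is read from the fitted curve at half-maximal effect; 0% = DMSO-treated cells and -100% = media-only wells without cells; nearly all actives have a fitted effect of over 55% in size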
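Compounds were tested in concentration-response format on HT-1080-NT cells for 48 hours at 37 degrees C. Cell viability came from CellTiter-Glo luminescence; curves were classified by r2, response magnitude and activity.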
DT40 TDP1 CPT: qHTS for Inhibitors of human tyrosyl-DNA phosphodiesterase 1 (TDP1): qHTS in cells in presence of CPT; chicken DT40 Tdp1-/-;hTDP1 cells + 20 nM CPT, ATP luminescence, 48 h; Potency, µM (series often up to 46.2 µM), for the others: at the top dose activity change, negative = growth inhibition, usual class: inhibitors; actives 12% (n = 420,000); also: potency is read from the fitted curve at half-maximal effect; nearly all actives have a fitted effect of over 55% in size
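Chicken DT40 Tdp1-/- cells stably complemented with human TDP1 were seeded at 400 cells/well in medium containing 20 nM camptothecin, exposed to pin-transferred compounds, and grown at 37 °C for at least 48 hr. Viability was read as ATP luminescence.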
HT1080 IDH1KD tx: qHTS for induction of synthetic lethality in tumor cells producing 2HG: qHTS for the HT-1080-IDH1KD cell line | HT-1080 IDH1 knockdown viability, ATP luminescence, 48 h | Potency, µM (titrated, usually from 46.1 µM), for inactives: at the highest dose activity, negative = toxicity, actives largely listed as cytotoxic | actives 2% (n = 360,000) | AID 686971, 2013;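 also: potency is read from the fitted curve at half-maximal effect; 0% = DMSO wells and -100% = cell-free medium wells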
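Viability of IDH1-knockdown HT-1080 fibrosarcoma cells was assessed by CellTiter-Glo after 48 h at 37 °C with titrated compound; concentration-effect curves were classified by fit quality and response size.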
IL1B secr inh: qHTS for Inhibitors of Inflammasome Signaling: IL-1-beta AlphaLISA Primary Screen | THP-1 LPS/ATP IL-1B secretion, AlphaLISA, 16 h; hits give low values | activity change, % at 57.5 µM | actives 4.7% (n = 360,000) | AID 743279, 2014; in the data active = activity change below about -50%; inconclusive = mostly about -30% to -49%
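Secreted IL-1B measured by AlphaLISA bead assay after 16 h compound exposure of THP-1 cells; compounds (final up to 57.5 uM) added 1 h before LPS (250 ng/mL) and ATP (1.25 mM) stimulation; lower signal means less secretion.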
ELG1 repair inh: qHTS screen for small molecules that inhibit ELG1-dependent DNA repair in human embryonic kidney (HEK293T) cells expressing luciferase-tagged ELG1 | Potency, µM (highest dose often 46.1 µM), for inactives: at the top dose activity change, negative = inhibition, usual class: inhibitors | AID 504467, 2011 | actives 2.3% (n = 330,000) | HEK293T ELG1-luciferase reporter, luminescence, 16 h; DNA damage induced by 5-fluorouridine; also: potency is read from the fitted curve at half-maximal effect; nearly all actives have a fitted effect of over 55% in size
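HEK293T cells expressing luciferase-tagged ELG1 (2,000/well) received 5-Fluorouridine plus compound or DMSO for 16 hr at 37 °C. Luciferase was read by ONE-Glo luminescence after 30 min at room temperature.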
* marks the source's active call; other numbers are inactive results. Unless noted, calls follow the shape of the dose curve; as a rule, active = well fitted curve in the direction sought with a large enough effect; inconclusive = small, poorly fitted or top-dose-only effect, or another doubt; inactive = no such curve, though single readings can be large; an effect the other way counts as inactive or inconclusive. Unless noted, % is scaled to controls: 0 for no effect and ±100 for the full control effect.

For COc1ccc(OC2CCN(S(=O)(=O)c3cccc(F)c3)CC2)cc1 the results were DT40 TDP1 no CPT inconclusive, HT1080-NT tox -10%, DT40 TDP1 CPT inconclusive, HT1080 IDH1KD tx -10%, IL1B secr inh 0 and ELG1 repair inh inconclusive.
Screening O=S(=O)(Nc1ccc(-c2ccc(N3CCCC3)nn2)cc1)c1ccc(OC(F)(F)F)cc1 returned DT40 TDP1 no CPT inconclusive and DT40 TDP1 CPT 15µM*.
Screening CN(Cc1ccccc1)Cc1c[nH]c2ccccc12 returned DT40 TDP1 no CPT 21µM*, HT1080-NT tox -8%, DT40 TDP1 CPT 5.8µM*, HT1080 IDH1KD tx 0%, IL1B secr inh inconclusive and ELG1 repair inh -5%.
`S=C(NCCc1ccccc1)Nc1ncccn1` gave DT40 TDP1 no CPT -17%, HT1080-NT tox -4%, DT40 TDP1 CPT 1%, HT1080 IDH1KD tx -8% and IL1B secr inh -6.
For COc1cccc(NC(=O)CN(C)C(=O)CCc2nc3sc4c(c3c(=O)[nH]2)CCCC4)c1 the results were DT40 TDP1 no CPT -12%, HT1080-NT tox -3%, DT40 TDP1 CPT -5%, HT1080 IDH1KD tx -1%, IL1B secr inh 3 and ELG1 repair inh 10%.
For c1nc(N2CCOCC2)c2cc(-c3ccoc3)ccc2n1 the results were DT40 TDP1 no CPT inconclusive and DT40 TDP1 CPT 8.2µM*.
Screening COCCCN1C(=O)C(CC(=O)NC2CCCC2)CC(C(=O)N(C(C)C)C(C)C)=C1C (configuration not stated) returned DT40 TDP1 no CPT -9%, HT1080-NT tox 18%, DT40 TDP1 CPT 1%, HT1080 IDH1KD tx 19% and IL1B secr inh inconclusive.
Screening CC(C)(C)n1ncc2c(=O)n(CC(=O)NCc3ccccc3)cnc21 returned DT40 TDP1 no CPT 6.5µM*, HT1080-NT tox 16µM*, DT40 TDP1 CPT 8.2µM*, HT1080 IDH1KD tx 16µM*, IL1B secr inh 27 and ELG1 repair inh inconclusive.
O=C(Cn1cnc2c(cnn2-c2ccccc2)c1=O)N1CCCc2ccccc21 was read as DT40 TDP1 no CPT inconclusive, HT1080-NT tox -19%, DT40 TDP1 CPT inconclusive, HT1080 IDH1KD tx -11%, IL1B secr inh 16 and ELG1 repair inh 21µM*.
CCOC(CCNC(=O)c1cc2c(=O)[nH]c3ccccc3c2s1)OCC was read as DT40 TDP1 no CPT inconclusive, HT1080-NT tox 6%, DT40 TDP1 CPT inconclusive, HT1080 IDH1KD tx 19%, IL1B secr inh -12 and ELG1 repair inh -12%.
Screening COC(=O)[C@H](NC(=O)c1cc([C@@H](NC(=O)OC(C)(C)C)C(C)C)sc1N)C(C)C returned DT40 TDP1 no CPT inconclusive, HT1080-NT tox -13%, DT40 TDP1 CPT inconclusive, HT1080 IDH1KD tx -14% and IL1B secr inh -8.
COc1ccc(Cn2c(CNS(=O)(=O)c3ccc(C)c(C)c3)nc3cccnc32)cc1 was read as DT40 TDP1 no CPT -25% and DT40 TDP1 CPT -26%.
For Cc1cc(C)c(NC(=O)Cn2c(=O)n(Cc3ccc4c(c3)OCO4)c(=O)c3ccccc32)c(C)c1 the results were DT40 TDP1 no CPT inconclusive and DT40 TDP1 CPT -27%.
Screening OC[C@H]1O[C@@H](c2nc(-c3cccc4ccccc34)no2)[C@H](O)[C@@H]1O returned DT40 TDP1 no CPT 15µM*, HT1080-NT tox inconclusive, DT40 TDP1 CPT inconclusive, HT1080 IDH1KD tx -16% and IL1B secr inh -68*.
Screening COc1ccccc1NC(=O)COC(=O)COc1cccc2c1OC(C)(C)C2 returned DT40 TDP1 no CPT -14%, HT1080-NT tox 12%, DT40 TDP1 CPT -11%, HT1080 IDH1KD tx 12%, IL1B secr inh 1 and ELG1 repair inh 7%.
COC(=O)[C@@]12C[C@@H](CC(=O)NCc3cccc(C(F)(F)F)c3)C(=O)N(Cc3cccc4ccccc34)C1=CCC(C)(C)C2 was read as DT40 TDP1 no CPT 16µM*, HT1080-NT tox inconclusive, DT40 TDP1 CPT 16µM*, HT1080 IDH1KD tx inconclusive and IL1B secr inh 0.
`CC1(C(=O)Nc2ccc3ccccc3c2)CCC(=O)N1C1CC1` (configuration not stated) gave DT40 TDP1 no CPT 16%, HT1080-NT tox 18%, DT40 TDP1 CPT 2%, HT1080 IDH1KD tx 9% and IL1B secr inh 4.
Screening O=C(O)c1ccc(NC2CC(=O)N(Cc3ccccc3)C2=O)cc1 (configuration not stated) returned DT40 TDP1 no CPT -3%, HT1080-NT tox 3%, DT40 TDP1 CPT -15%, HT1080 IDH1KD tx 5%, IL1B secr inh 26 and ELG1 repair inh 10%.
COc1ccc(-c2cc(NC=O)c3ncc(-c4cccc(C(=O)NCCN(C)C)c4)n3c2)c(OC)c1 was read as DT40 TDP1 no CPT 3.7µM*, HT1080-NT tox 18µM*, DT40 TDP1 CPT 3.3µM*, HT1080 IDH1KD tx 23µM* and IL1B secr inh -3.
`COc1ccc(-c2nc(CN3CCCCC3CCc3ccccn3)c(C)o2)cc1` (configuration not stated) gave DT40 TDP1 no CPT inconclusive, HT1080-NT tox -12%, DT40 TDP1 CPT 6%, HT1080 IDH1KD tx -12%, IL1B secr inh 15 and ELG1 repair inh 0%.
Screening Cc1ccc([N+](=O)[O-])cc1NC(=O)CN(C(=O)c1ccc(Cl)cc1)C1CCCCC1 returned DT40 TDP1 no CPT 18µM*, HT1080-NT tox -14%, DT40 TDP1 CPT 21µM*, HT1080 IDH1KD tx inconclusive, IL1B secr inh -28 and ELG1 repair inh 0%.
`COCCNC(=S)N/N=C(\C)c1ccc2cc(OC)ccc2c1` gave DT40 TDP1 no CPT 26µM*, HT1080-NT tox -15%, DT40 TDP1 CPT 13µM*, HT1080 IDH1KD tx -25%, IL1B secr inh -88* and ELG1 repair inh inconclusive.

Bioassay records as filed in PubChem.
